Results filed as inconclusive are left out. Activity calls are given as the source filed them. Unless noted, the call rests on the fitted dose curve; in most records, active means well fitted curve in the direction sought with a large enough effect in the repeat runs; inconclusive means weak or mixed curves; inactive means no such curve, though single readings can be large; an effect the other way counts as inactive or inconclusive.
What was measured:
[1] = qHTS assay to identify small molecule antagonists of the estrogen related receptor (ERR) signaling pathway from Tox21 library - cell viability counter screen (AID 1224834); further: nearly all actives have a fitted effect of over 30% in size
Method in brief: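 Counter screen run in ERR cells (2,000 cells/well): cells pre-incubated 6 h, then treated with compounds for 17.5 h at 37 C. Fluorescence was read 30 min after CellTiter-Fluor addition.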

[2] = target: Luciferin 4-monooxygenase (Photinus pyralis) (UniProt P08659); assay: qHTS assay to identify small molecule inhibitors of firefly luciferase (AID 1224835); further: nearly all actives have a fitted effect of over 25% in size
Method in brief: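 Quantitative HTS format; KM concentrations of both substrates. Purified P. pyralis FLuc activity quantified from luminescence images.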

[3] = qHTS assay to identify small molecule agonists of the constitutive androstane receptor (CAR) signaling pathway - cell viability counter screen (AID 1224836); further: nearly all actives have a fitted effect of over 45% in size
Method in brief: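 HepG2-CYP2B6-hCAR, 2500 cells/well, 4 h pre-incubation; cpd 15 conc + PK11195 0.75 uM final; 23 h, 37 C/5% CO2; CellTiter-Fluor, fluorescence.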

[4] = qHTS assay to identify small molecule antagonists of the constitutive androstane receptor (CAR) signaling pathway - cell viability counter screen (AID 1224837); further: nearly all actives have a fitted effect of over 45% in size
Method in brief: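 CITCO at 50 nM final was added alongside compounds (15 concentrations) to double-stable hCAR/CYP2B6-2.2kb HepG2 cells. Following 23 hr at 37 C, cell viability was quantified by CellTiter-Fluor fluorescence intensity.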

[5] = target: Nuclear receptor subfamily 1 group I member 3 (Homo sapiens) (UniProt Q14994); assay: qHTS assay to identify small molecule antagonists of the constitutive androstane receptor (CAR) signaling pathway (AID 1224838); further: nearly all actives have a fitted effect of over 40% in size
Method in brief: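 Inhibition of CITCO-driven (50 nM final) CYP2B6 reporter expression is measured in HepG2 cells stably carrying hCAR. Fifteen compound concentrations are applied for 24 h at 37 C, followed by luciferase luminescence.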

[6] = target: Nuclear receptor subfamily 1 group I member 3 (Homo sapiens) (UniProt Q14994); assay: qHTS assay to identify small molecule agonists of the constitutive androstane receptor (CAR) signaling pathway (AID 1224839); further: nearly all actives have a fitted effect of over 15% in size
Method in brief: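 HepG2-CYP2B6-hCAR cells, 2500/well, 4 h pre-incubation; compounds 15 conc.; PK11195 0.75 uM final; 24 h, 37 C/5% CO2; ONE-Glo luciferase read.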

[7] = qHTS assay to identify small molecule antagonists of the estrogen related receptor signaling pathway with the pleiotropic PPARgamma coactivator (PGC) from Tox21 10K library - cell viability counter screen (AID 1224840; active means well fitted cell-killing curve with a large enough effect in the repeat runs, not every such curve was filed as active; further: nearly all actives have a fitted effect of over 40% in size)
Method in brief: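 Readout: fluorescence intensity from CellTiter-Fluor after 30 min at 37 C/5% CO2. Preceded by 17.5 h treatment of PGC/ERR cells with DMSO-dissolved compounds, added 6 h post-seeding.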

[8] = qHTS assay to identify small molecule antagonists of the estrogen related receptor signaling pathway with the pleiotropic PPARgamma coactivator (PGC) from Tox21 10K library (AID 1224841; call rule not given here; further: actives are mostly falling curves and most rising ones were filed inactive; nearly all actives have a fitted effect of over 50% in size)
Method in brief: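 One-Glo luminescence, measured after half an hour at room temperature, quantified reporter output of PGC/ERR cells. These had been plated at 2,000 per well, incubated 6 h, dosed with compounds in DMSO, then kept 18 h at 37 C.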

[9] = qHTS assay to identify small molecule agonists of the estrogen related receptor signaling pathway with the pleiotropic PPARgamma coactivator (PGC) from Tox21 10K library (AID 1224842); further: nearly all actives have a fitted effect of over 15% in size
Method in brief: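 PGC/ERR reporter cells (NTP line) were seeded 2,000 per well, rested 6 h at 37 C/5% CO2, then pin-dosed with compounds in DMSO for 18 h at 37 C; luciferase read by One-Glo luminescence after 30 min at room temperature.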

[10] = target: Thyrotropin receptor (Homo sapiens) (UniProt P16473); assay: qHTS assay to identify small molecule agonists of the thyroid stimulating hormone receptor (TSHR) signaling pathway (AID 1224843; calls by dose curve; further: nearly all actives have a fitted effect of over 45% in size)
Method in brief: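 Compounds are titrated over 15 concentrations, in triplicate, onto TSHR-HEK293 cells seeded at 800/well. Plates sit 30 min at room temperature before cAMP-d2 and anti-cAMP cryptate are added; signal is read after a further hour.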

[11] = qHTS assay to identify small molecule agonists of the hypoxia (HIF-1) signaling pathway - cell viability counter screen (AID 1224844; calls by dose curve; further: nearly all actives have a fitted effect of over 50% in size)
Method in brief: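 In this counter screen, HRE-bla ME-180 cell viability after 17 hrs of compound exposure at 37C was read by CellTiter-Glo luminescence, multiplexed with the beta-lactamase reporter measurement.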

[12] = qHTS assay to identify small molecule agonists of H2AX (AID 1224845; active means well fitted activation curve with a large enough effect in the signal ratio in the repeat runs, not every such curve was filed as active; the % refers to the signal ratio)
Method in brief: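 Wild-type CHO-K1 cells plated overnight, then exposed 3 hr at 37C to compounds at 15 concentrations (0.76% DMSO). Lysed, then HTRF anti-pH2AX(S139)-cryptate/anti-H2AX-d2 detection after 24 hr at room temperature; emissions 665 and 620 nm.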

[13] = qHTS assay to identify small molecule agonists of the hypoxia (HIF-1) signaling pathway (AID 1224846; active means well fitted activation curve with a large enough effect in the signal ratio in the repeat runs, not every such curve was filed as active; the % refers to the signal ratio)
Method in brief: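 ME-180 HRE-bla reporter cells; compounds in DMSO, 17 h at 37C; read-out beta-lactamase via CCF4-AM FRET.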

[14] = qHTS assay to identify small molecule agonists of H2AX - cell viability counter screen (AID 1224847; calls by dose curve; further: top concentration of the series differs between compounds; nearly all actives have a fitted effect of over 30% in size)
Method in brief: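 Cells plated first: CHO-K1, 1000 per well in 10% FBS medium, incubated overnight at 37C. Then 15-point compound titration added (final DMSO 0.76%) for 3 hr. Finally CellTiter-Glo added and luminescence read.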

[15] = qHTS assay to identify small molecule antagonists of the estrogen related receptor (ERR) signaling pathway from Tox21 library (AID 1224848); further: nearly all actives have a fitted effect of over 50% in size
Method in brief: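 First, 2,000 ERR cells per well were plated and held 6 h at 37 C/5% CO2. Next, compounds in DMSO were pinned in and left 18 h at 37 C. Finally, ONE-Glo was added and luminescence read after 30 min at room temperature.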

[16] = qHTS assay to identify small molecule agonists of the estrogen related receptor (ERR) signaling pathway from Tox21 library (AID 1224849; calls by dose curve; further: nearly all actives have a fitted effect of over 15% in size); details: ERR reporter cell line, ONE-Glo luciferase, 18 h; at 92.4 µM (top of the series) unless noted
Method in brief: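 Luciferase activity in ERR pathway reporter cells served as the agonist readout; exposure lasted 18 h at 37 C, with ONE-Glo detection after 30 min at room temperature.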

[17] = qHTS RealTime-Glo MT Cell Viability Assay in HepG2 cells - 24 hour (AID 1224867); further: nearly all actives have a fitted effect of over 50% in size
Method in brief: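 HepG2 suspension premixed with RealTime-Glo reagents is plated at 600 cells per well and left 5 h at 37 C/5% CO2. Compounds in DMSO then go in, and bioluminescence reflecting viable cell number is recorded over 40 h.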

[18] = qHTS RealTime-Glo MT Cell Viability Assay in HEK293 cells - 32 hour (AID 1224868)
Method in brief: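 Reads taken at 0, 8, 16, 24, 32 and 40 h from the same wells. HEK293 cells (600/well) carried RealTime-Glo reagents from seeding, with compound added after a 5 h settle at 37 C.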

[19] = A CellTox Green Cytotoxicity Assay to monitor cytotoxicity in HEK293 cells - 0 hour (AID 1224869); further: nearly all actives have a fitted effect of over 50% in size
Method in brief: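 Real-time, in one plate: 600 HEK293 cells/well with dead-cell DNA dye, pinned compound after 5 h, 37 C incubation over 40 h; viable cells give no appreciable fluorescence.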

[20] = qHTS RealTime-Glo MT Cell Viability Assay in HepG2 cells - 40 hour (AID 1224870); further: nearly all actives have a fitted effect of over 50% in size
Method in brief: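 HepG2 cells mixed with RealTime-Glo MT reagents (NanoLuc plus cell-permeant prosubstrate) were seeded at 600 cells/well, incubated 5 h at 37 C/5% CO2, then pinned with compounds in DMSO; nonlytic luminescence tracked viability during 40 h treatment.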
On the % scale 0 is the no-effect control and ±100 the full control effect.

Sequence of Nuclear receptor subfamily 1 group I member 3 (Homo sapiens) (Q14994 whole entry, looked up): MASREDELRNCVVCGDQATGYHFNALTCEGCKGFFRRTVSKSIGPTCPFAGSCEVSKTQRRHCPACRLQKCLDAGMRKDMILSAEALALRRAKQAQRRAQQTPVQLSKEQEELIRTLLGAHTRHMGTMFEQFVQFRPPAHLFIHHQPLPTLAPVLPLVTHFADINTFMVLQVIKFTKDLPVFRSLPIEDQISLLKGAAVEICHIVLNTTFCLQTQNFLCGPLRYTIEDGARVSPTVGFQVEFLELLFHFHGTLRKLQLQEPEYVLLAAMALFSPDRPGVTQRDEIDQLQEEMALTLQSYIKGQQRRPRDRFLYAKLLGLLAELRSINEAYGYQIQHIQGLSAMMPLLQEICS
Sequence of Luciferin 4-monooxygenase (Photinus pyralis) (P08659 whole entry, looked up): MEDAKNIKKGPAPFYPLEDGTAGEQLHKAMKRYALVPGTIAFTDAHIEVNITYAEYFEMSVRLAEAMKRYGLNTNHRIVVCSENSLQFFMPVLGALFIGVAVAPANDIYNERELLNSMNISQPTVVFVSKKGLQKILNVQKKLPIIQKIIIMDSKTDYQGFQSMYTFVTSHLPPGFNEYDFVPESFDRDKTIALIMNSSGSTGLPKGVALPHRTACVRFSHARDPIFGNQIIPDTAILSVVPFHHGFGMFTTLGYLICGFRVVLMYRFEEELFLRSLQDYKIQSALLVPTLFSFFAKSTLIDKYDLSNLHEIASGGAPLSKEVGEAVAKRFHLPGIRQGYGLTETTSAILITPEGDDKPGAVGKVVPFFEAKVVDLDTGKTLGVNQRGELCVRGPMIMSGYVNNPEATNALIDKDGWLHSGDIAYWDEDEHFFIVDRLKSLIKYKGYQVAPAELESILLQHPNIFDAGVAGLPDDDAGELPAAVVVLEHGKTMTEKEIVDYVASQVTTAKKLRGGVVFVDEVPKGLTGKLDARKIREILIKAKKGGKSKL
Sequence of Thyrotropin receptor (Homo sapiens) (P16473 whole entry, looked up): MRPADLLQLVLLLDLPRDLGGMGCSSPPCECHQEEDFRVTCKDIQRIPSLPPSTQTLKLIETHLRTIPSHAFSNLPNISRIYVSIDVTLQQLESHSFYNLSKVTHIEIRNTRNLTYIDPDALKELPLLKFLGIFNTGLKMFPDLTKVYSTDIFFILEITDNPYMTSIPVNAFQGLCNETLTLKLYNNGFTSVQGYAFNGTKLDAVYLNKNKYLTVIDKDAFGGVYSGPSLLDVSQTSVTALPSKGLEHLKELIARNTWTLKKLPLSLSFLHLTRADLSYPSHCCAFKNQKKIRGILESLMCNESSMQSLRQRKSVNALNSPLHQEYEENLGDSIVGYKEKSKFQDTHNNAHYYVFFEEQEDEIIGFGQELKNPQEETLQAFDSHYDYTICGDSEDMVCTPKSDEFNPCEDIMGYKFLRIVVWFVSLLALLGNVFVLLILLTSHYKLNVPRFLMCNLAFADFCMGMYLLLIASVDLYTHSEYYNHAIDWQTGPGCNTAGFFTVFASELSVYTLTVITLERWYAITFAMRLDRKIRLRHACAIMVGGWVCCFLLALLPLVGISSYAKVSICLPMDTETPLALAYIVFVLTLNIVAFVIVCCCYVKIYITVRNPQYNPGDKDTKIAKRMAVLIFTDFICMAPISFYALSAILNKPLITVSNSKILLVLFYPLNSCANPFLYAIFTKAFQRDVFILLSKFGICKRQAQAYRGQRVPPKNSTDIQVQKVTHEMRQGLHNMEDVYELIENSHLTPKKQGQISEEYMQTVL

COc1cc(C(=O)N2CCCCCCC2)cc(OC)c1OC
inactive: Potency [1] | Potency [2] | Potency [3] | Potency [4] | Potency [5] | Potency [6] | Potency [7] | Potency [8] | outcome [9] | Potency [10] | Potency [11] | outcome [12] | outcome [13] | Potency [14] | Potency [15] | activity change, positive = activation [16] 8.77% [at 42.5 µM] | Potency [17] | Potency [18] | Potency [19] | Potency [20]

CC(=O)OCC(=O)[C@@]1(O)CCC2C3CCC4=CC(=O)CC[C@]4(C)C3[C@@H](O)C[C@@]21C (stereo not given in full)
inactive: Potency [1] | Potency [2] | Potency [3] | Potency [4] | Potency [5] | Potency [6] | Potency [7] | Potency [8] | outcome [9] | Potency [10] | Potency [11] | outcome [12] | outcome [13] | Potency [14] | Potency [15] | Potency [17] | Potency [18] | Potency [19] | Potency [20]

C/C=C(\C)C#N
inactive: Potency [1] | Potency [2] | Potency [3] | Potency [4] | Potency [5] | Potency [6] | Potency [7] | Potency [8] | outcome [9] | Potency [10] | Potency [11] | outcome [12] | outcome [13] | Potency [14] | Potency [15] | activity change, positive = activation [16] 0.294% | Potency [17] | Potency [18] | Potency [19] | Potency [20]

CC(=O)c1ccccc1O
inactive: Potency [1] | Potency [2] | Potency [3] | Potency [4] | Potency [5] | Potency [6] | Potency [7] | Potency [8] | outcome [9] | Potency [10] | Potency [11] | outcome [12] | outcome [13] | Potency [14] | Potency [15] | activity change, positive = activation [16] 0.43% | Potency [17] | Potency [18] | Potency [19]

Nc1c[n+](N2CCOCC2)no1
inactive: Potency [1] | Potency [2] | Potency [3] | Potency [4] | Potency [5] | Potency [6] | Potency [7] | Potency [8] | outcome [9] | Potency [10] | Potency [11] | outcome [12] | outcome [13] | Potency [14] | Potency [15] | activity change, positive = activation [16] 0.251% [at 42.5 µM] | Potency [17] | Potency [18] | Potency [19]

CCCC(=O)O[C@]1(C(=O)CO)CC[C@H]2[C@@H]3CCC4=CC(=O)CC[C@]4(C)[C@H]3[C@@H](O)C[C@@]21C
inactive: Potency [1] | Potency [2] | Potency [3] | Potency [4] | Potency [5] | Potency [6] | Potency [7] | Potency [8] | outcome [9] | Potency [10] | Potency [11] | outcome [12] | outcome [13] | Potency [14] | Potency [15] | Potency [17] | Potency [18] | Potency [19]

CC(C)(CC(=O)O)C(=O)O
inactive: Potency [1] | Potency [2] | Potency [3] | Potency [4] | Potency [5] | Potency [6] | Potency [7] | Potency [8] | outcome [9] | Potency [10] | Potency [11] | outcome [12] | outcome [13] | Potency [14] | Potency [15] | activity change, positive = activation [16] 3.63% | Potency [17] | Potency [18] | Potency [20]

CC/C=C\CC/C=C/C(OCC)OCC
inactive: Potency [1] | Potency [2] | Potency [3] | Potency [4] | Potency [5] | Potency [6] | Potency [7] | Potency [8] | outcome [9] | Potency [10] | Potency [11] | outcome [12] | outcome [13] | Potency [14] | Potency [15] | activity change, positive = activation [16] 2.27% | Potency [17] | Potency [18] | Potency [19]

CCc1cccc2c(CCO)c[nH]c12
inactive: Potency [1] | Potency [2] | Potency [3] | Potency [4] | Potency [5] | Potency [6] | Potency [7] | Potency [8] | outcome [9] | Potency [10] | Potency [11] | outcome [12] | outcome [13] | Potency [14] | Potency [15] | activity change, positive = activation [16] 6.5% [at 42.5 µM] | Potency [17] | Potency [18] | Potency [19] | Potency [20]

COC(=O)NN
inactive: Potency [1] | Potency [2] | Potency [3] | Potency [4] | Potency [5] | Potency [6] | Potency [7] | Potency [8] | outcome [9] | Potency [10] | Potency [11] | outcome [12] | outcome [13] | Potency [14] | Potency [15] | activity change, positive = activation [16] -24.9% | Potency [17] | Potency [18] | Potency [19]

N[C@H]1CN(c2c(F)cc3c(=O)c(C(=O)O)cn(C4C[C@H]4F)c3c2Cl)CC12CC2 (stereo not given in full)
inactive: Potency [1] | Potency [2] | Potency [3] | Potency [4] | Potency [5] | Potency [6] | Potency [7] | Potency [8] | outcome [9] | Potency [11] | outcome [12] | outcome [13] | Potency [14] | Potency [15] | activity change, positive = activation [16] 5.03% [at 42.5 µM] | Potency [17] | Potency [18] | Potency [19] | Potency [20]

Cc1ccc(=O)n(-c2ccccc2)c1
inactive: Potency [1] | Potency [2] | Potency [3] | Potency [4] | Potency [5] | Potency [6] | Potency [7] | Potency [8] | outcome [9] | Potency [10] | Potency [11] | outcome [12] | Potency [14] | Potency [15] | activity change, positive = activation [16] -0.153% [at 42.5 µM] | Potency [17] | Potency [18] | Potency [19] | Potency [20]

— PubChem BioAssay (Tox21)
